# Source: PubChem BioAssay
# Active and inactive are the calls of the source. Unless noted, no rule for the calls is given here.
# Tests used:
# [1] = circadian clock period modulators, cell-based, LOPAC library, luminescence reporter (AID 2774); settings: circadian reporter cells, at 7 µM, actives lie on both sides;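 also: values are relative to mean of DMSO wells on each plate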
# [2] = test system: Aerobactin synthetase IucA (Klebsiella pneumoniae, hypervirulent); assay: IucA enzyme inhibition, biochemical, LOPAC library, absorbance readout (AID 1346212); settings: IucA enzyme assay, absorbance (OD) readout; stronger effect = lower value;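 tested at 8 µM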;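 also: 100% = no compound wells and 0% = no enzyme wells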
# [3] = test system: Hepatitis C virus NS3 helicase; assay: HCV NS3 helicase inhibitors, primary screen, biochemical, fluorescence polarization, LOPAC1280 library (AID 687035; in the data active = inhibition above about 37%); settings: Purified HCV NS3 helicase, Cy5-dT15 ssDNA binding fluorescence polarization; stronger effect = higher value; concentration not given here
# [4] = Cy5 fluorescence quenching or enhancement artefacts, artefact control for HCV NS3 helicase inhibitor project, biochemical, LOPAC1280 (AID 687037); settings: Cy5-DNA-NS3h complex fluorescence interference counterscreen
# [5] = sensitizers of A549 cells to miR-34 induction, primary screen, imaging, A549 dox-inducible miR-34, nuclei and caspase counts (AID 1347080;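 active = compounds whose cell count with miR-34 switched on is under 0.7 times the count with it off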); settings: A549 miR-34 inducible, Hoechst nuclei count, 48 h
# [6] = viability rescue of complex I mutant cybrids, primary screen, cell-based, galactose medium, ATP luminescence (AID 1645843;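 active = z-score of at least 1.8 in each of two replicates, scored against plate mean and spread of sample wells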;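 also: positive z means more ATP and so rescue of galactose-driven cybrid death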); settings: complex I mutant cybrid cells, 72 h, stronger effect = higher value
# [7] = phospholipid biosynthesis inhibitors in animal cells, primary screen, cell-based, LOPAC library, screen 4 (AID 1347384); settings: phospholipid biosynthesis inhibition screen, at 10 µM
# [8] = hESC survival regulators, cell-based (AID 493140); settings: human embryonic stem cell survival screen; stronger effect = higher value;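 also: cells exposed to compounds for four days before counting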
# [9] = measured here: relative caspase fold change +Dox/-Dox
# [10] = measured here: total cells with miR-34 induction, stronger effect = lower value
# [11] = measured here: total cells without miR-34 induction
structure (smiles),measurement,setting,value
CCCN(CCC)[C@@H]1CCc2c(F)ccc(O)c2C1,period change,[1],-0.015 h (inactive)
same,remaining activity,[2],110% (inactive)
CCN(CC)c1ncnc2c1ncn2[C@@H]1O[C@H](COP(=O)(O)OP(=O)(O)C(Br)(Br)P(=O)(O)O)[C@@H](O)[C@H]1O,period change,[1],0.205 h (inactive)
same,inhibition,[3],-1% (inactive)
same,fluorescence ratio (interference),[4],1 (inactive)
same,remaining activity,[2],110% (inactive)
same,fold change,[5]; stronger effect = lower value,1.01 (inactive)
same,fold change,[5]; [9],2.23
same,cell count,[5]; [10],10400
same,cell count,[5]; [11],10200
same,z-score,[6],0.37 (inactive)
CC(C)(O)[C@@H]1C2OC(=O)C1[C@]1(O)C[C@H]3O[C@]34C(=O)O[C@H]2[C@]14C (some centres not stated) (tested in a mixture with another compound),remaining activity,[2],128% (inactive)
same,outcome,[7],inactive
Nc1ncnc2c1ncn2[C@@H]1O[C@H](COP(=O)(O)CP(=O)(O)OP(=O)(O)O)[C@H](O)C1O (some centres not stated),period change,[1],0.01 h (inactive)
same,inhibition,[3],-1% (inactive)
same,fluorescence ratio (interference),[4],1 (inactive)
same,remaining activity,[2],111% (inactive)
same,fold change,[5]; stronger effect = lower value,1.06 (inactive)
same,fold change,[5]; [9],0.784
same,cell count,[5]; [10],11200
same,cell count,[5]; [11],10600
same,z-score,[6],2.36 (active)
CC(=O)[C@H]1CC[C@H]2[C@@H]3CC[C@H]4C[C@](C)(O)CC[C@]4(C)[C@H]3CC[C@]12C,inhibition,[3],-2% (inactive)
same,fluorescence ratio (interference),[4],1 (inactive)
same,remaining activity,[2],116% (inactive)
same,fold change,[5]; stronger effect = lower value,0.971 (inactive)
same,fold change,[5]; [9],1.33
same,cell count,[5]; [10],10300
same,cell count,[5]; [11],10600
same,outcome,[7],inactive
same,z-score,[6],-0.05 (inactive)
CCCN(CCC)CCc1c[nH]c2ccc(C(N)=O)cc12,period change,[1],0.085 h (inactive)
same,inhibition,[3],0% (inactive)
same,fluorescence ratio (interference),[4],1.1 (inactive)
same,remaining activity,[2],109% (inactive)
CCN(CC)C(=O)N[C@@H]1C[C@@H]2c3cccc4[nH]cc(c34)C[C@H]2N(C)C1,period change,[1],0.085 h (inactive)
same,remaining activity,[2],102% (inactive)
N[C@H](CCCCCP(=O)(O)O)C(=O)O,period change,[1],-0.025 h (inactive)
same,remaining activity,[2],114% (inactive)
CCCCCCC(C)(C)c1ccc([C@@H]2C[C@H](O)CC[C@H]2CCCO)c(O)c1,period change,[1],0.01 h (inactive)
same,inhibition,[3],-4% (inactive)
same,fluorescence ratio (interference),[4],1 (inactive)
same,remaining activity,[2],106% (inactive)
same,fold change,[5]; stronger effect = lower value,0.915 (inactive)
same,fold change,[5]; [9],0.979
same,cell count,[5]; [10],5170
same,cell count,[5]; [11],5640
CC1Cc2cc3c(cc2C(c2ccc(N)cc2)=NN1)OCO3 (configuration not stated),period change,[1],0.09 h (inactive)
same,remaining activity,[2],102% (inactive)
O=C(O)C1C2CCC(O2)C1C(=O)O (configuration not stated),period change,[1],0.03 h (inactive)
same,survival,[8],66 (inactive)
same,remaining activity,[2],81.7% (inactive)
CC(C)[C@H]1CN[C@H](C(=O)O)[C@H]1CC(=O)O,inhibition,[3],1% (inactive)
same,fluorescence ratio (interference),[4],1 (inactive)
same,remaining activity,[2],93.8% (inactive)
same,fold change,[5]; stronger effect = lower value,0.952 (inactive)
same,fold change,[5]; [9],0.99
same,cell count,[5]; [10],9550
same,cell count,[5]; [11],10000
same,outcome,[7],inactive
same,z-score,[6],0.11 (inactive)
C=CCN1CC[C@]23c4c5ccc(O)c4O[C@@H]2/C(=N/N=C2\CC[C@@]4(O)C6Cc7ccc(O)c8c7[C@@]4(CCN6CC=C)[C@@H]2O8)CC[C@@]3(O)C1C5,period change,[1],0.015 h (inactive)
same,remaining activity,[2],108% (inactive)
c1ccc(C2(c3ccccc3)CC2C2=NCCN2)cc1 (configuration not stated),inhibition,[3],-3% (inactive)
same,fluorescence ratio (interference),[4],0.9 (inactive)
same,remaining activity,[2],115% (inactive)
same,fold change,"[5]; stronger effect = lower value, cell number ratio, induced over uninduced",1.07 (inactive)
same,fold change,[5]; [9],1.35
same,cell count,[5]; [10],11300
same,cell count,[5]; [11],10600
same,outcome,[7],inactive
same,z-score,[6],0.18 (inactive)
O=C(OC1CCN(CCCl)CC1)C(c1ccccc1)c1ccccc1,period change,[1],-0.15 h (inactive)
same,remaining activity,[2],106% (inactive)
CCCN(CCC)C(=O)Cc1c(-c2ccc(Cl)cc2)nc2c(Cl)cc(Cl)cn12,period change,[1],-0.05 h (inactive)
same,remaining activity,[2],120% (inactive)
CNC(=O)OCC[N+](C)(C)C,period change,[1],-0.01 h (inactive)
same,remaining activity,[2],109% (inactive)
CN(N=O)c1cc(O)ccc1O,period change,[1],0.05 h (inactive)
same,inhibition,[3],-1% (inactive)
same,fluorescence ratio (interference),[4],1 (inactive)
same,remaining activity,[2],103% (inactive)
same,fold change,[5]; stronger effect = lower value,1.03 (inactive)
same,fold change,[5]; [9],1.21
same,cell count,[5]; [10],9960
same,cell count,[5]; [11],9640
same,z-score,[6],-1.04 (inactive)
